Screening results from PubChem.
HepG2 viability = HepG2 cytotoxicity, counter-screen for TGF-b inhibitors. HepG2 CAGA-GFP viability, ATP luminescence, 18 h. Potency, µM (series often up to 46.1 µM), for the others: at the top dose activity change, negative = cytotoxicity, actives largely listed as cytotoxic. 0.76% of 410,000 active. AID 588856
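HepG2 CAGA-GFP cells (1000/well, DMEM with 1% FBS) received compound, then TGF-beta at 500 pg/mL final, and were incubated 18 hours at 37 degrees C. Viability was read by CellTiter-Glo luminescence. Media-only wells were set as complete cell-killing and DMSO as no toxicity.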
S2 tox = reduces viability in counter-screen for ATXN expression inhibitors; Potency, µM (titrated, usually from 56.7 µM), usual class: cytotoxic; 0.49% of 400,000 active; S2 cells (HEK-293 line with an ATXN2-luciferase reporter) viability, CellTiter-Fluor protease fluorescence, 24 h; AID 651635; further: nearly all actives have a fitted effect of over 40% in size
ATXN2 expr inh = reduces ATXN2 reporter expression in HEK-293 cells | 0.72% of 360,000 active | Potency, µM (top dose mostly 57 µM), for inactives: top-dose activity change, negative = inhibition, actives largely listed as inhibitors | AID 1745845 | HEK-293 ATXN2-luciferase reporter, luminescence, 24 h; further: on the % scale 0 is the no-effect control and ±100 the full control effect; nearly all actives have a fitted effect of over 55% in size
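qHTS (up to 57 uM final) was run with 24 h compound exposure of reporter cells at 37 °C. Each well was multiplexed: SteadyGlo luminescence measured ATXN2-luciferase expression after a fluorogenic Gly-Phe-AFC viability readout (25 uM final).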
TGFb inhibitor = inhibitors of TGF-b signaling; HepG2 CAGA-GFP TGF-b/SMAD3 reporter, GFP fluorescence, 18 h; TGF-beta stimulated, 500 pg/mL final; Potency, µM (titrated, usually from 46.1 µM), without a hit: at the highest dose activity, negative = inhibition, actives largely listed as inhibitors; 1.2% of 410,000 active; further: on the % scale 0 is the no-effect control and ±100 the full control effect; nearly all actives have a fitted effect of over 65% in size
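TGF-beta reporter screen: HEPG2 CAGA-GFP, 1% FBS, 500 pg/mL TGF-beta final, 18 h; per-cell GFP summed per well; curves fitted and categorized by class.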
DT40 TDP1 no CPT = qHTS for Inhibitors of human tyrosyl-DNA phosphodiesterase 1 (TDP1): qHTS in cells in absence of CPT; DT40 Tdp1-/- hTDP1 cells, no CPT, ATP luminescence, 48 h; Potency, µM (series often up to 46.2 µM), for the others: top-dose activity change, negative = growth inhibition, hits mostly inhibitors; 15% of 420,000 active; further: on the % scale 0 is the no-effect control and ±100 the full control effect; nearly all actives have a fitted effect of over 55% in size
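Cells were dispensed at 400 per well, compounds added by pin tool, plates incubated ≥48 hr at 37 °C, then CellTiter-Glo added for 30 min at room temperature before luminescence reading. Line: DT40 Tdp1-/- complemented with hTDP1; camptothecin omitted.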
DT40 TDP1 CPT = DT40-hTDP1 cell growth loss with CPT; chicken DT40 Tdp1-/-;hTDP1 cells + 20 nM CPT, ATP luminescence, 48 h; Potency, µM (top dose mostly 46.2 µM), for inactives: at the highest dose activity change, negative = growth inhibition, usual class: inhibitors; 12% of 420,000 active; AID 686979; further: on the % scale 0 is the no-effect control and ±100 the full control effect; nearly all actives have a fitted effect of over 55% in size
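Chicken DT40 Tdp1-/- cells complemented with human TDP1, 400 cells/well, exposed to compounds plus 20 nM camptothecin for at least 48 h at 37 C; viability read as ATP content by CellTiter-Glo luminescence.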
Active calls of the source: *; i = inactive; ? = inconclusive; nt = no result shown; ! = not active in a repeat; [ ] = another dose, or the depositor's remark. In the library only some 17% were active in any assay of this set; here they are far more common. The call rests on the fitted dose curve; in most records, active means well fitted curve in the direction sought with a large enough effect; inconclusive means small, poorly fitted or top-dose-only effect, or another doubt; inactive means no such curve, though single readings can be large; an effect the other way counts as inactive or inconclusive. Potency means the concentration at half of the fitted maximal effect.

SMILES	HepG2 viability	S2 tox	ATXN2 expr inh	TGFb inhibitor	DT40 TDP1 no CPT	DT40 TDP1 CPT
CN1\C(=C/C=C/C=C/C=[N+](C)C)C(C)(C)c2ccccc21	-34%	18µM*	nt	?	2.3µM*	2.6µM*
CCn1c(=O)n(CC)c2cc(S(=O)(=O)N3CCc4ccccc43)ccc21	-36%	i	?	-2%	18µM*	13µM*
CCOC(=O)[C@]12CCC=C1N(Cc1ccc3c(c1)OCO3)C(=O)[C@H](CC(=O)N1CCC(c3ccccc3)CC1)C2	nt	?	-26%	nt	16µM*	?
Cc1ccc(CN2COc3c(Cl)cc4c(-c5ccccc5)cc(=O)oc4c3C2)cc1	5%	i	5%	23%	-20%	-22%
CC1CCN(CCOCCOc2ccccc2-c2ccccc2)CC1	-30%	?	-14%	-12%	?	23µM*
O=C(Nc1cc(F)ccc1F)C1CCN(c2nc3ccccc3n3cccc23)CC1	1%	nt	nt	-2%	?	-27%
CCCCOC(=O)c1ccc(-n2nnc3c(sc4nc(C)cc(C)c43)c2=O)cc1	0%	nt	nt	3%	?	-22%
CCCCc1ccc(NC(=S)N2CCCC2)cc1	-11%	i	-6%	?	15µM*	12µM*
O=C1Nc2cc(C(F)(F)F)ccc2N2CCCCC12 (stereo not given)	-19%	i	-13%	?	?	-3%
COc1ccc(Nc2nc(-c3cc4cccc(OC)c4oc3=O)cs2)cc1	1%	i	13%	11%	21µM*	?
CCN(Cc1ccncc1)C(=O)c1ccc(C)o1	12%	i	1%	7%	3%	2%
CCO[C@H]1OC(C(=O)NCc2nc3ccccc3[nH]2)=C[C@@H](c2csc3ccccc23)[C@@H]1CCCO	2%	?	-3%	-11%	16µM*	?
COc1ccc2oc3cc(NCCN(C)C)ccc3c(=O)c2c1	-15%	nt	?	?	26µM*	?
CCCCC(=O)N(CCC)CCC	1%	i	3%	2%	1%	8%
O=C(COc1ccc(F)cc1)OCc1cc(=O)n2nc(C3CCCCC3)sc2n1	0%	i	14%	-7%	-27%	-21%
O=C(CSC1CS(=O)(=O)c2cc([N+](=O)[O-])ccc21)NNC(=O)c1ccccc1 (stereo not given)	-72%	i	11%	?	21µM*	13µM*
O=S(=O)(NCc1nc(N2CCCC2)c2cc(Cl)ccc2n1)c1ccccc1OC(F)(F)F	nt	?	nt	nt	-27%	18%[9.04 µM]
CCOC(=O)C1CCCN(C(=O)c2[nH]c3ccc(OC)cc3c2C)C1 (stereo not given)	-7%	i	-9%	1%	29%	-10%
COc1ccc(-c2cc(C(=O)N(C)CC(=O)Nc3ccccc3Br)c3ccccc3n2)cc1OC	-14%	i	6%	-11%	18µM*	16µM*
COc1ccc(Cl)cc1NC(=O)C1CC(c2ccccc2Cl)=NO1 (stereo not given)	-1%	?	nt	8%	-15%	-29%
CC(C)(C)OC(=O)N1CCC[C@H]1C(=O)Nc1ccc(S(=O)(=O)C(F)F)cc1	-18%	i	nt	-28%	?	13µM*
Cc1ccc(N(CCC(=O)O)S(=O)(=O)c2ccccc2)cc1	-2%	i	-4%	-3%	-8%	-11%
CC1Cc2cc(S(=O)(=O)CCC(=O)Nc3ccccc3F)ccc2N1C(=O)C1CC1 (stereo not given)	-9%	nt	nt	-2%	?	?
NC(=O)c1ccc(N2CCN(c3ccccc3O)CC2)c([N+](=O)[O-])c1	2%	i	-31%	-11%	?	-22%
Cc1cccc(-n2c(CCc3ccccc3)nnc2SCC(=O)c2ccccc2)c1	-6%	?	?	?	9.2µM*	9.2µM*
SMILES	HepG2 viability	S2 tox	ATXN2 expr inh	TGFb inhibitor	DT40 TDP1 no CPT	DT40 TDP1 CPT
Cc1ccc(C(=O)c2coc3c2C(=O)C(=O)c2ccccc2-3)cc1	11µM*	nt	?	?	4.6µM*	3.3µM*
COc1ccc2c(c1)c(=O)c(C(=O)c1ccccc1)cn2Cc1ccc(C)cc1	-27%	?	-27%	-22%	16µM*	?
Cc1ccccc1N=C(N)Nc1ccccc1C	5%	i	-4%	21%	?	27µM*!
CC(C)NC(=S)Nc1ccc(S(=O)(=O)Nc2ncccn2)cc1	-17%	i	1%	7%	-5%	1%
C[C@@H]1CN([C@@H](C)CO)C(=O)c2cc(Br)cnc2O[C@H]1CN(C)S(=O)(=O)c1ccccc1	-6%	?	-5%	-13%	-5%	-15%
Cc1c(C(=O)Nc2ccc(OC(F)(F)F)cc2)sc2nc3n(c(=O)c12)CCC3	6%	i	-17%	-11%	?	?
CCOc1ccccc1OCCC(=O)NNC(=O)Cn1nc(C)cc1C	3%	i	-8%	1%	-12%	12%
Cc1cccc(NC(=O)c2oc3c(c2C)C(=O)CC(C)(C)C3)n1	-14%	i	24%	6%	5.2µM*	12µM*
O=Nc1c(O)n(Cc2ccc(Cl)cc2)c2ccccc12	-57%	i	-16%	-15%	-25%	7%
CC1(c2nnc(-c3cccc(Cl)c3)o2)CC(c2ccc(C#N)cc2)=NO1 (stereo not given)	-16%	i	-13%	-15%	18µM*	?
CCc1nc2ccc(C(=O)NCCCN(C)C)cn2c1N(C)Cc1ccc(OC)cc1	-19%	i	-5%	29%	?	?
O=C(CCN1C(=O)C2C3C=CC(C3)C2C1=O)Nc1ccccc1 (stereo not given)	-5%	i	5%	-5%	2%	-1%
COc1ccc(CCNC(=O)/C(=C/c2cccnc2)NC(=O)c2ccccc2)cc1OC	7%	i	24%	2%	-9%	9%
CCCC(=O)NC(c1cccc([N+](=O)[O-])c1)c1ccc2cccnc2c1O (stereo not given)	-16%	?	nt	-28%	2.9µM*	12µM*
Cc1cc2c(cc1S(=O)(=O)CCC(=O)N1CCN(c3ccccc3)CC1)OCC(=O)N2	-25%	i	2%	0%	nt	nt
O=C(c1ccc(F)cc1)N1CCN(c2ccc([N+](=O)[O-])c(N3CCOCC3)c2)CC1	0%	?	5%	-1%	?	?
CCOC(=O)[C@]12CCCC=C1N(Cc1ccccc1)C(=O)[C@H](CC(=O)NCCc1ccccc1OC)C2	nt	nt	nt	nt	13µM*	?
O=C(NCc1ccc(F)cc1F)[C@@H]1CCCN1C(=O)[C@@H]1CCCN1C(=O)c1ccc(Cl)cc1	nt	?	-7%	nt	?	?
